Inconclusive results are not listed. Where a call stands in place of a potency, no number is given. Active and inactive are the calls of the source. Unless noted, calls come from the whole dose curve; as a rule, active = well fitted curve in the direction sought with a large enough effect in the repeat runs; inconclusive = weak or mixed curves; inactive = no such curve, though single readings can be large; an effect the other way counts as inactive or inconclusive.
Assays:
[1] = qHTS assay to identify small molecule antagonists of the glucocorticoid receptor (GR) signaling pathway - cell viability counter screen (AID 720693); note: nearly all actives have a fitted effect of over 55% in size; note: potency is the fitted concentration of half-maximal effect
[2] = qHTS assay for identifying genotoxic compounds that show differential cytotoxicity against isogenic chicken DT40 cell lines with known DNA damage response pathways - wild type cell line (AID 743012); note: nearly all actives have a fitted effect of over 60% in size; note: potency is the fitted concentration of half-maximal effect
Summary of the method: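 Cytotoxicity in repair-proficient parental chicken DT40 cells serves as the comparator for Rad54/Ku70- and Rev3-deficient lines. Cells were exposed to compounds for 40 h at 37 C/5% CO2, and ATP-based luminescence (CellTiter-Glo) measured viability.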

[3] = qHTS assay for identifying genotoxic compounds that show differential cytotoxicity against isogenic chicken DT40 cell lines with known DNA damage response pathways - Rev3 mutant cell line (AID 743014); note: nearly all actives have a fitted effect of over 55% in size; note: potency is the fitted concentration of half-maximal effect
[4] = qHTS assay for identifying genotoxic compounds that show differential cytotoxicity against isogenic chicken DT40 cell lines with known DNA damage response pathways - Rad54/Ku70 mutant cell line (AID 743015); note: nearly all actives have a fitted effect of over 60% in size; note: potency is the fitted concentration of half-maximal effect
[5] = qHTS assay to identify small molecule antagonists of the androgen receptor (AR) signaling pathway - cell viability counter screen (AID 743033; note: nearly all actives have a fitted effect of over 45% in size; note: potency is the fitted concentration of half-maximal effect)
[6] = qHTS assay to identify small molecule antagonists of the androgen receptor (AR) signaling pathway using the MDA cell line - cell viability counter screen (AID 743041; note: nearly all actives have a fitted effect of over 45% in size; note: potency is the fitted concentration of half-maximal effect)
Summary of the method: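 In this qHTS counter assay, fluorescence intensity after CellTiter-Fluor addition indicated viability of MDA-kb2 AR-luc cells given compounds and R1881 for 16 h at 37C.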

[7] = molecular target: Androgen receptor (Homo sapiens) (UniProt P10275); assay: qHTS assay to identify small molecule antagonists of the androgen receptor (AR) signaling pathway (AID 743035; active = well fitted inhibition curve with a large enough effect in the signal ratio in the repeat runs, not every such curve was filed as active; the % refers to the signal ratio; note: potency is the fitted concentration of half-maximal effect)
Chain of Androgen receptor (Homo sapiens) (P10275 whole entry, looked up): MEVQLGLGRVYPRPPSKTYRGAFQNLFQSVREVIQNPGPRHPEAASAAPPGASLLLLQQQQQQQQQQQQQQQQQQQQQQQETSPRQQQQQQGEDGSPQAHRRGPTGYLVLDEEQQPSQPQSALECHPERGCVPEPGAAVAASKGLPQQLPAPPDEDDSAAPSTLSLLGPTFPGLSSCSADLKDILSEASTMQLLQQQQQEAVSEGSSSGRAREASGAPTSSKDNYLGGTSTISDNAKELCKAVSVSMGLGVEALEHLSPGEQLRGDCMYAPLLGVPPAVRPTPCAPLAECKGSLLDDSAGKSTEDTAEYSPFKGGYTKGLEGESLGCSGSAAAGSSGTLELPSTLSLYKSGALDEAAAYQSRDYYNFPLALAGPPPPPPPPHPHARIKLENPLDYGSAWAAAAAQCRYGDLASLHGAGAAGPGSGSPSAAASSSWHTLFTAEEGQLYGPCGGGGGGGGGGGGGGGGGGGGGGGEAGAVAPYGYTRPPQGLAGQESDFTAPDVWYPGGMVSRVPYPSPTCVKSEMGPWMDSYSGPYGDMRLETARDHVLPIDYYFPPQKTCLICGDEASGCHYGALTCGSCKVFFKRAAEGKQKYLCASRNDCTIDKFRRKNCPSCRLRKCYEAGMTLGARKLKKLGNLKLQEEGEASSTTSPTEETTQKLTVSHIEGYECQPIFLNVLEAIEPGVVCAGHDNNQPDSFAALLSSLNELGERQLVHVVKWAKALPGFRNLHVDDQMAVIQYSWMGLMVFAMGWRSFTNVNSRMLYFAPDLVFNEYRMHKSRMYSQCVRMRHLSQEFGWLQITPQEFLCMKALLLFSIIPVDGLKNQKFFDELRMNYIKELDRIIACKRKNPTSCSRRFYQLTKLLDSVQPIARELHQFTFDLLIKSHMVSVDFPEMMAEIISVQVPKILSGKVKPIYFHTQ
Summary of the method: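 Steps: seed AR-UAS-bla GripTite HEK293 cells, incubate 4 h at 37C; pin in test compound, then add agonist R1881; incubate 16 h at 37C; add LiveBLAzer B/G FRET substrate, 2 h at room temperature; read fluorescence.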

[8] = molecular target: Androgen receptor (Homo sapiens) (UniProt P10275); assay: qHTS assay to identify small molecule agonists of the androgen receptor (AR) signaling pathway using the MDA cell line (AID 743040; note: nearly all actives have a fitted effect of over 20% in size)
Summary of the method: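 Cell-based luciferase reporter: MDA-kb2, MMTV promoter (AR + GR response elements). 16 h compound exposure at 37C; ONE-Glo, 30 min RT, luminescence.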

[9] = molecular target: Androgen receptor (Homo sapiens) (UniProt P10275); assay: qHTS assay to identify small molecule antagonists of the androgen receptor (AR) signaling pathway using the MDA cell line (AID 743042; note: potency is the fitted concentration of half-maximal effect; nearly all actives have a fitted effect of over 55% in size)
Summary of the method: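 MDA-kb2 cells (human breast carcinoma, stably carrying an MMTV-luciferase reporter responsive to AR and GR) were plated at 3,000 cells/well and preincubated 5 hr at 37C, then given compound plus R1881 agonist for 16 h. ONE-Glo luminescence was read.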

[10] = molecular target: Androgen receptor (Homo sapiens) (UniProt P10275); assay: qHTS assay to identify small molecule agonists of the androgen receptor (AR) signaling pathway (AID 743036; active = well fitted activation curve with a large enough effect in the signal ratio in the repeat runs, with a control signal flat, not every such curve was filed as active; the % refers to the signal ratio)
Summary of the method: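 HEK293 cells stably carrying a UAS-driven beta-lactamase reporter (GeneBLAzer AR-UAS-bla-GripTite) were plated at 2,000 cells/well, rested 4 h at 37C, then exposed to compounds in DMSO for 16 h. LiveBLAzer B/G FRET substrate was added for 2 h at room temperature; fluorescence read.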

SMILES | Potency [1] | Potency [2] | Potency [3] | Potency [4] | Potency [5] | Potency [6] | Potency [7] | outcome [8] | Potency [9] | outcome [10]
O=C(O)CCC(=O)C(=O)O | inactive | inactive | inactive | inactive | inactive | inactive | – | – | – | –
FC(F)(F)c1ccccc1Cl | inactive | inactive | inactive | inactive | inactive | inactive | – | – | – | –
CCC=CC#N | inactive | inactive | inactive | inactive | inactive | inactive | – | – | – | –
NCCNCCO | inactive | inactive | inactive | inactive | inactive | inactive | – | – | – | –
CO/N=C(/C(=O)N[C@@H]1C(=O)N2C(C(=O)O)=C(COC(N)=O)CS[C@H]12)c1ccco1 | inactive | inactive | inactive | inactive | inactive | inactive | – | – | – | –
CCOC(C)=O | inactive | inactive | inactive | inactive | inactive | inactive | – | – | – | –
C[C@@]12CCC[C@H]1[C@@H]1CC[C@H]3C[C@@H](O)CC[C@]3(C)[C@H]1CC2 | inactive | inactive | inactive | inactive | inactive | inactive | – | – | – | –
COc1cc(Nc2c(C#N)cnc3cc(OCCCN4CCN(C)CC4)c(OC)cc23)c(Cl)cc1Cl | 23.9 µM (active) | 1.88 µM (active) | 2.98 µM (active) | 2.37 µM (active) | 23.9 µM (active) | 33.5 µM (active) | – | – | – | –
CCOC(=O)c1ccc(OCCN2C[C@H](O)[C@@H](O)[C@H](O)[C@H]2CO)cc1 | inactive | inactive | inactive | inactive | inactive | inactive | – | – | – | –
CCOC(=O)c1ccc(I)cc1 | inactive | inactive | inactive | inactive | inactive | inactive | – | – | – | –
CCOc1ccccc1O[C@H](c1ccccc1)[C@H]1CNCCO1 | inactive | 29.8 µM (active) | 26.6 µM (active) | 13.3 µM (active) | inactive | inactive | – | – | – | –
CC(=O)Nc1cc(S(=O)(=O)O)cc2cc(S(=O)(=O)O)c(N=Nc3ccccc3)c(O)c12 | inactive | inactive | – | inactive | inactive | – | – | – | – | –
CC1(C)[C@@H](OC(=O)CCC(=O)O)CC[C@]2(C)[C@H]3C(=O)C=C4[C@@H]5C[C@@](C)(C(=O)O)CC[C@]5(C)CC[C@@]4(C)[C@]3(C)CC[C@@H]12 | inactive | inactive | inactive | inactive | – | inactive | – | – | – | –
CC(=O)OCC[N+](C)(C)C | inactive | inactive | inactive | – | inactive | inactive | – | – | – | –
CCOC(=O)OC(C)OC(=O)[C@@H]1N2C(=O)[C@@H](NC(=O)[C@H](N)c3ccccc3)[C@H]2SC1(C)C (stereo partly specified) | inactive | inactive | inactive | inactive | – | inactive | – | – | – | –
CN(C)CCN1C(=O)c2ccccc2N(C)c2ccccc21 | inactive | inactive | inactive | – | inactive | inactive | – | – | – | –
CC(=O)c1ccc([N+](=O)[O-])cc1 | inactive | inactive | inactive | – | inactive | – | – | – | – | –
O=C1Cc2ccccc2N1c1c(Cl)cccc1Cl | inactive | 24.3 µM (active) | 34.4 µM (active) | 27.3 µM (active) | – | inactive | 54.9 µM (active) | inactive | 61.1 µM (active) | –
CC[N+](CC)(CCNC(=O)C(=O)NCC[N+](CC)(CC)Cc1ccccc1Cl)Cc1ccccc1Cl | inactive | inactive | inactive | inactive | – | inactive | – | – | – | –
CN1C(=O)N(c2ccccc2Br)Cc2cnc(Nc3ccc4c(c3)OCC(CO)O4)nc21 (stereo unspecified) | 13.8 µM (active) | 7.7 µM (active) | 9.69 µM (active) | – | 43.6 µM (active) | – | – | – | – | –
CCOc1ccc(Cc2nccc3cc(OCC)c(OCC)cc23)cc1OCC | inactive | 4.03 µM (active) | 5.07 µM (active) | 5.07 µM (active) | – | inactive | inactive | inactive | – | inactive
CC(C)=CCC1C(=O)N(c2ccccc2)N(c2ccccc2)C1=O | inactive | 16.8 µM (active) | 16.8 µM (active) | – | inactive | – | – | – | – | –
CC(C)C[C@H](NC(=O)[C@H](CCc1ccccc1)NC(=O)CN1CCOCC1)C(=O)N[C@@H](Cc1ccccc1)C(=O)N[C@@H](CC(C)C)C(=O)[C@@]1(C)CO1 | 5.35 µM (active) | 0.0119 µM (active) | 0.0168 µM (active) | 0.0119 µM (active) | – | inactive | – | – | – | –
CC1(C)[C@H](C(=O)O)N2C(=O)C[C@H]2S1(=O)=O | inactive | inactive | inactive | – | inactive | inactive | – | – | – | –
O=C1c2ccccc2C(=O)N1CCc1noc(-c2ccc(CN3CCCCCC3)s2)n1 | inactive | 49.9 µM (active) | 39.7 µM (active) | 39.7 µM (active) | – | inactive | – | – | – | –
CC1(C)O[C@@H]2C[C@H]3[C@@H]4C[C@H](F)C5=CC(=O)C=C[C@]5(C)[C@H]4[C@@H](O)C[C@]3(C)[C@]2(C(=O)CO)O1 | inactive | inactive | inactive | inactive | – | inactive | – | – | – | –
CN1CCCC(n2nc(Cc3ccc(Cl)cc3)c3ccccc3c2=O)CC1 (stereo unspecified) | inactive | 11.9 µM (active) | 21.1 µM (active) | – | inactive | – | – | – | – | –
C=C1CCC2CC1C2(C)C (stereo unspecified) | inactive | inactive | inactive | – | inactive | – | – | – | – | –
CCC(C)COC(=O)CC(C)C (stereo unspecified) | inactive | 68.6 µM (active) | 61.1 µM (active) | 61.1 µM (active) | – | inactive | – | – | – | –
Nc1ccc(N=Nc2ccccc2)c(N)c1 | inactive | 53.3 µM (active) | 53.3 µM (active) | – | inactive | inactive | – | – | – | –
